Autofluor counter: flagged as autofluorescent in microsphere protease counterscreen | compound autofluorescence counterscreen, microsphere flow cytometry; active compounds read high | 3.1% of 360,000 active | AID 624483 | fluorescence intensity (concentration not given with the values); in the data active = fluorescence intensity above about 16000; inconclusive = no clear call, values can overlap the other calls
Anthrax LF inh2: Bacillus anthracis LF protease inhibitors, primary screen, biochemical, multiplex microsphere, MLPCN library. Lethal factor (Bacillus anthracis), P15917. multiplex microsphere protease cleavage assay. inhibition, % at 10 µM. 0.12% of 360,000 active; note: plate controls were buffer without enzyme for full effect and enzyme alone for no effect
Target sequence (P15917 whole entry, looked up): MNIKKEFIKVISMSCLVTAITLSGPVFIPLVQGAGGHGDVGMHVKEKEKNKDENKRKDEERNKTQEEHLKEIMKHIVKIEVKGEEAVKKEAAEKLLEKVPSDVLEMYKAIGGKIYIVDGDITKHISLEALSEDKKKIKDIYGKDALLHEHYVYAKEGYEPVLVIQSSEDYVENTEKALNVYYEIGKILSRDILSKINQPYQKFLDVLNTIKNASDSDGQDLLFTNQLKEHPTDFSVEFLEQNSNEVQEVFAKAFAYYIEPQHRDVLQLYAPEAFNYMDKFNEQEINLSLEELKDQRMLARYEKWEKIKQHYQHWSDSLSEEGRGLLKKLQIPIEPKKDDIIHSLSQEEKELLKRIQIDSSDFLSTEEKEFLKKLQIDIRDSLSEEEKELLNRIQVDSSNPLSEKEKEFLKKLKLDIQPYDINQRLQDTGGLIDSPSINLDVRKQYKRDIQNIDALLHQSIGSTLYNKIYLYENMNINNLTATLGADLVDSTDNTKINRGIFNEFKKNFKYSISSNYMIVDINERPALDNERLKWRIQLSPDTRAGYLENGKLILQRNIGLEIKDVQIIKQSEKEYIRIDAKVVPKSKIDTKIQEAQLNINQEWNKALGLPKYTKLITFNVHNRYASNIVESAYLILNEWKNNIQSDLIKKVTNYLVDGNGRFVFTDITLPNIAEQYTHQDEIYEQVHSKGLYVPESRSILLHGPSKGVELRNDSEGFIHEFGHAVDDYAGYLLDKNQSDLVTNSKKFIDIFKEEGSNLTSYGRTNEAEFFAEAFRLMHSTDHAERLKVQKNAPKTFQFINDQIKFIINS
BoNT-A LC inh2: BoNT/A light chain protease inhibitors, primary screen, biochemical, flow cytometry, MLPCN library. AID 588499, 2011. 0.17% of 360,000 active. inhibition, % at 10 µM. multiplex microsphere protease substrate cleavage. Botulinum neurotoxin type A light chain protease (Clostridium botulinum A str. ATCC 3502); note: plate controls were buffer without enzyme for full effect and enzyme alone for no effect
3CLpro inhibitor: SARS-CoV 3CLpro protease inhibitors, primary screen, biochemical, quenched FRET; Replicase polyprotein 1ab (Severe acute respiratory syndrome coronavirus), P0C6X7; inhibition, % at 6 µM; recombinant SARS-CoV 3CLpro, quenched FRET peptide cleavage; 0.14% of 290,000 active; in the data active = inhibition above about 12%
BoNT F protease: BoNT/F light chain protease inhibitors, primary screen, biochemical, flow cytometry, MLPCN library. Multiplex microsphere protease cleavage assay. inhibition, % at 10 µM. 0.22% of 360,000 active; in the data active = inhibition above about 35%, passing the limit was not always enough; inconclusive = no clear call, values can overlap the other calls; note: plate controls were buffer without enzyme for full effect and enzyme alone for no effect
* hit, by the source's call; ? = inconclusive; . = no result shown. Most compounds without a hit are left out; they make up all but 3.5% or so of the library. Cut-off read from the data, not from the text of the source, unless noted: active = inhibition above about 30%; inconclusive = no clear call, values can overlap the other calls; inactive = below that.

SMILES	Autofluor counter	Anthrax LF inh2	BoNT-A LC inh2	3CLpro inhibitor	BoNT F protease
CC1CC(=O)c2cnc(N3CCOCC3)nc2C1 (centres undefined)	11181	1	0	3	2
Cc1ccc(S(=O)(=O)N2CCC[C@H]2C(=O)Nc2ccccc2C)cc1	3349	-12	0	.	3
O=C1CN(C(=O)CSc2nncn2-c2ccccc2)c2ccccc2N1	21221*	-1	-2	-3	-4
O=C(N/N=C\c1ccc(F)cc1)c1cc(OCC(F)(F)F)ccc1OCC(F)(F)F	4600	-8	-1	-3	-4
COc1ccc(CNc2nc3ccccc3n2C)c(OC)c1	3754	-8	-1	1	-4
O=C(COC(=O)c1cncc(Br)c1)NC1CCCCCC1	4808	25	31*	2	2
O=C(OCC#CCSc1nnc(-c2cccc3ccccc23)o1)c1ccc(Br)cc1	3587	-2	0	.	-3
C/C=C/c1ccc(OCCSc2nc(C)cc(=O)[nH]2)c(OC)c1	17582*	-1	-6	3	-9
COc1cc2c(C(=O)NCCCN3CC(C)CC(C)C3)cn(CC(C)C)c(=O)c2cc1OC (centres undefined)	3925	0	0	1	0
Cc1cc(C(=O)Nc2sc3c(c2C#N)CCC(C)C3)cs1 (centres undefined)	17096*	-2	-2	8	-2
CCOC(=O)N/N=C/c1ccc(OCCSc2ccc(Cl)cc2)c(OC)c1	2624	-2	-1	4	-14
CC(C)C[C@H](NS(=O)(=O)c1ccc(Br)cc1)C(=O)O	22565*	-2	3	-2	1
Cc1ncc(CC(=O)n2cc(C(=O)c3cc(F)ccc3O)cn2)s1	24032*	0	?	3	-2
Cc1cc(C)c2c(CN3CCCCC3C)cc(=O)oc2c1 (centres undefined)	3935	5	-5	3	?
Cc1ccc(NC(=O)c2noc3c2CCCCC3)cc1C	16801*	-2	-2	-1	-2
O=C1/C(=C\c2ccccc2)CCc2c1[nH]c1ccccc21	23509*	-1	-1	-6	-3
CCCOc1ccc(N2C(=O)CC(N(CCc3ccc(OC)c(OC)c3)C(=O)c3ccccc3)C2=O)cc1 (centres undefined)	5291	5	-1	1	-6
O=c1cc(-c2ccc(O)cc2)oc2cc(O[C@@H]3O[C@H](CO)[C@@H](O)[C@H](O)[C@H]3O[C@@H]3OC[C@](O)(CO)[C@H]3O)cc(O)c12	3926	4	1	-1	-2
O=C(Nc1ccc2c(c1)CCC2)c1cnccn1	20322*	-2	2	5	1
CC1CCCCC1N1CN=C(Nc2nc3ccccc3s2)NC1 (centres undefined)	23381*	-1	-2	-6	-3
COc1ccccc1N1CCN(C(=O)Cc2cccs2)CC1	22449*	-1	?	-6	-1
CCc1ccc(-c2csc3ncn(Cc4ccc(C(=O)O)cc4)c(=O)c23)cc1	4667	4	0	3	4
O=C(Nc1cccc(S(=O)(=O)NC2=NCCC2)c1)c1ccc(OC(F)F)cc1	3666	-3	0	.	-4
CCOC(=O)c1ccccc1NC(=O)[C@@H]1CCCN1C(=O)OC(C)(C)C	4008	5	0	4	-3
CCOC(=O)c1c(C)c(C)n(Cc2ccc(OC)c(OC)c2)c1C	2350	-1	0	0	1
SMILES	Autofluor counter	Anthrax LF inh2	BoNT-A LC inh2	3CLpro inhibitor	BoNT F protease
O=[N+]([O-])c1cc(S(=O)(=O)Nc2cccc(C(F)(F)F)c2)ccc1-n1nnc2ccccc21	2550	0	-1	8	-5
O=C(c1ccc2c(c1)OCO2)N1CCCC(c2ccccc2)C1 (centres undefined)	10760	1	0	-2	3
CC1(C)C2CC=C(CN3CCC(O)CC3)C1C2 (centres undefined)	16149*	-2	?	-1	0
Cc1nc(SCC(=O)Nc2ccccc2)c2oc3ccccc3c2n1	2772	-1	0	2	3
COc1ccc(/C=N\NC(=O)c2cccc(F)c2)cc1COc1ccccc1	3621	-18	?	.	?
CCN(CC)CCNC(=O)c1ccc2c(=O)n(C3CCCC3)c(=S)[nH]c2c1	20853*	-1	0	5	1
Cc1ccc(NC(=O)CCCN2C(=O)/C(=C/C=C/c3ccccc3)SC2=S)cc1	2783	13	29	-4	-1
CC(C)(C)c1ccc(Cn2ccc(-c3ccc4c(c3)OCO4)n2)cc1	19826*	-4	1	-5	-1
CCOc1cc(C2c3c(n[nH]c3C)C(=O)N2c2ccc(Br)cc2)ccc1O (centres undefined)	3428	-7	0	2	51*
Cc1ccc(NC(=O)C2c3ccccc3Oc3ccccc32)nc1	4787	-5	0	1	0
COc1ccc(N(CC(=O)N2CCc3ccccc32)S(=O)(=O)c2c(C)n[nH]c2C)cc1	17257*	-23	?	0	12
Cc1ccc(Nc2n[nH]c(=S)s2)cc1F	3521	-4	0	.	-2
COCCCNC(=O)C1c2ccccc2Oc2ccccc21	3595	9	0	1	42*
O=c1[nH]c2cc3c(cc2cc1C(c1nnnn1C1CCCC1)N1CCSCC1)OCCO3 (centres undefined)	8220	-4	0	-2	0
O=C(CC12CC3CC(CC(C3)C1)C2)NCc1ccncc1	16408*	-4	-1	2	-3
COc1ccccc1N(CC(=O)N1CCc2ccccc2C1)S(C)(=O)=O	4823	4	0	1	-6
CN(C)/C(CN1CCN(C=O)CC1)=C1\N=C(c2ccccc2)OC1=O	23334*	2	1	1	1
Cc1oc(-c2ccccc2F)nc1CN1CCC(C(=O)NC2CC2)CC1	20198*	-2	1	-5	4
CC(=O)N1CN2CN(C1)CN(C(C)=O)C2	1906	0	0	0	-1
CC(C)(C)c1ccc(C(=O)N2CCC(C(=O)NCCC3=CCCCC3)CC2)cc1	8162	-4	-1	2	-7
CC(C)(C)c1nnc(N/N=C/c2ccccc2)n(N)c1=O	1951	-1	0	1	-1
COc1ccc(-c2nnc(SCC(=O)OC3CCCCC3)o2)cc1OC	19136*	-1	3	3	5
Cc1ccc(CNC(=O)c2cccc(S(C)(=O)=O)c2)cc1	3324	-2	0	-3	-2
COc1ccc(CCNC(=O)C2CC(=O)N(C3CCCCCCC3)C2)cc1OC (centres undefined)	24165*	-2	-3	1	-3
CCN(CC)c1ccc(/C=N/n2c(C)cc(C)cc2=O)cc1	19156*	-2	4	-1	6
Cc1cc(C)n2nc(NCc3ccccc3)nc2n1	20633*	0	?	1	-3
Cc1ccccc1OCC(=O)N(Cc1ccc(N(C)C)cc1)C1CCS(=O)(=O)C1 (centres undefined)	23914*	2	-1	1	-4
COc1ccccc1OCc1nnc(SCCN2CCOCC2)o1	22558*	-2	?	1	-4
